# The supplement of paper PMC8728848
# The entries come from a sample that favours the strongest signals as a whole.
# Key:
# Assay in all cases: glycan array binding signal (z-score within array); higher = stronger binding
# Details in all cases: glycan notation: IUPAC condensed, linker removed
# [1] = biological target: Man(a1-2)Man(a1-3)[Man(a1-2)Man(a1-6)]Man
# Method in brief: (§1)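 Glycan array data were curated from 3228 arrays in the Consortium for Functional Glycomics database and kept only where the protein sequence was available. Glycan names were converted to IUPAC-condensed notation, and columns mapping to the same glycan were averaged. The binding signal is a within-array Z-score, averaged across arrays of the same protein sequence at different concentrations or buffers and across linkers. Negative Z-scores can be read as non-binding.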
# [2] = biological target: Man(a1-2)Man(a1-3)[Man(a1-2)Man(a1-6)]Man(a1-6)[Man(a1-2)Man(a1-2)Man(a1-3)]Man
# Method in brief: as §1
# [3] = biological target: Man(a1-2)Man(a1-6)[Man(a1-3)]Man(a1-6)[Man(a1-2)Man(a1-2)Man(a1-3)]Man(b1-4)GlcNAc(b1-4)GlcNAc
# Method in brief: as §1
# [4] = biological target: Man(a1-3)[Man(a1-6)]Man(a1-6)[Man(a1-3)]Man
# Method in brief: as §1
# [5] = biological target: Neu5Ac(a2-3)Gal(b1-3)GalNAc(b1-3)Gal(a1-4)Gal(b1-4)Glc
# Method in brief: as §1
# [6] = biological target: Neu5Ac(a2-3)Gal(b1-3)GlcNAc(b1-3)Gal(b1-3)GlcNAc
# Method in brief: as §1
# [7] = biological target: Neu5Ac(a2-3)Gal(b1-3)GlcNAc6S
# Method in brief: as §1
# [8] = biological target: Neu5Ac(a2-3)Gal(b1-3)[Fuc(a1-4)]GlcNAc
# Method in brief: as §1
# [9] = biological target: Neu5Ac(a2-3)Gal(b1-3)[Fuc(a1-4)]GlcNAc(b1-3)Gal(b1-3)[Fuc(a1-4)]GlcNAc
# Method in brief: as §1
# [10] = biological target: Neu5Ac(a2-3)Gal(b1-4)GlcNAc(b1-2)Man(a1-3)[Neu5Ac(a2-3)Gal(b1-4)GlcNAc(b1-2)Man(a1-6)]Man(b1-4)GlcNAc(b1-4)[Fuc(a1-6)]GlcNAc
# Method in brief: as §1
# [11] = biological target: Neu5Ac(a2-3)Gal(b1-4)GlcNAc(b1-2)[Neu5Ac(a2-3)Gal(b1-4)GlcNAc(b1-6)]Man(a1-6)[Neu5Ac(a2-3)Gal(b1-4)GlcNAc(b1-2)Man(a1-3)][GlcNAc(b1-4)]Man(b1-4)GlcNAc(b1-4)GlcNAc
# Method in brief: as §1
# [12] = biological target: Neu5Ac(a2-3)Gal(b1-4)GlcNAc(b1-3)Gal(b1-4)GlcNAc(b1-6)[Gal(b1-3)]GalNAc
# Method in brief: as §1
# [13] = biological target: Neu5Ac(a2-3)Gal(b1-4)GlcNAc(b1-6)GalNAc
# Method in brief: as §1
# [14] = biological target: Neu5Ac(a2-3)Gal(b1-4)[Fuc(a1-3)]GlcNAc6S
# Method in brief: as §1
# [15] = biological target: Neu5Ac(a2-3)[GalNAc(b1-4)]Gal(b1-4)Glc
# Method in brief: as §1
# [16] = biological target: Neu5Ac(a2-3)[GalNAc(b1-4)]Gal(b1-4)GlcNAc(b1-3)GalNAc
# Method in brief: as §1
# [17] = biological target: Neu5Ac(a2-6)Gal(b1-4)GlcNAc(b1-2)Man(a1-3)[Neu5Ac(a2-6)Gal(b1-4)GlcNAc(b1-2)Man(a1-6)]Man(b1-4)GlcNAc(b1-4)[Fuc(a1-6)]GlcNAc
# Method in brief: as §1
# [18] = biological target: Neu5Ac(a2-6)Gal(b1-4)GlcNAc(b1-3)Gal(b1-4)GlcNAc(b1-3)[Neu5Ac(a2-6)Gal(b1-4)GlcNAc(b1-3)Gal(b1-4)GlcNAc(b1-6)]GalNAc
# Method in brief: as §1
# [19] = biological target: Neu5Ac(a2-6)Gal(b1-4)GlcNAc(b1-3)Gal(b1-4)[Fuc(a1-3)]GlcNAc(b1-3)Gal(b1-4)[Fuc(a1-3)]GlcNAc
# Method in brief: as §1
# [20] = biological target: Neu5Ac(a2-6)Gal(b1-4)GlcNAc(b1-6)[Gal(b1-3)]GalNAc
# Method in brief: as §1
# [21] = biological target: Neu5Ac(a2-6)Gal(b1-4)GlcNAc6S
# Method in brief: as §1
# [22] = biological target: Neu5Ac(a2-6)GalNAc(b1-4)GlcNAc6S
# Method in brief: as §1
# Neu5Ac(a2-8)Neu5Ac = biological target: Neu5Ac(a2-8)Neu5Ac
# Method in brief: as §1
# [23] = biological target: Neu5Ac(a2-8)Neu5Ac(a2-8)Neu5Ac
# Method in brief: as §1
# [24] = biological target: Neu5Ac(a2-8)Neu5Ac(a2-8)Neu5Ac(a2-3)[GalNAc(b1-4)]Gal(b1-4)Glc
# Method in brief: as §1
# [25] = biological target: Neu5Gc(a2-3)Gal(b1-3)[Fuc(a1-4)]GlcNAc
# Method in brief: as §1
# [26] = biological target: Neu5Gc(a2-3)Gal(b1-4)GlcNAc
# Method in brief: as §1
# [27] = biological target: Neu5Gc(a2-8)Neu5Ac(a2-3)Gal(b1-4)GlcNAc
# Method in brief: as §1
binder,measurement,setting,value
Pwp2 (Candida glabrata) (protein) MGSSHHHHHHSSGLVPRGSHMASKNPVELNNVCTFPNDYGRIPGFTVLVGRLGLLISASDYKELLRYPGAFLIATQDTMTTSPNFELTGFPFFTGLYGLTVFPLDLLVELRGYFVPPNSGQYTFTLSDSDDAAIIFLGNPSAFPCGDLQNWPKPSEEDITVTDHLFPSRTLYLIEGVAYPMRIAYYNGIGAGRLNAAFIDPSGTRHTNWEGYIWQYDPCSTCTYS,glycan array binding signal (z-score),[1],-0.477
same,glycan array binding signal (z-score),[2],-0.722
same,glycan array binding signal (z-score),[3],-0.467
same,glycan array binding signal (z-score),[4],5.45
same,glycan array binding signal (z-score),[5],-0.307
same,glycan array binding signal (z-score),[6],-0.269
same,glycan array binding signal (z-score),[7],-0.456
same,glycan array binding signal (z-score),[8],0.549
same,glycan array binding signal (z-score),[9],4
same,glycan array binding signal (z-score),[10],0.96
same,glycan array binding signal (z-score),[11],4.22
same,glycan array binding signal (z-score),[12],1.44
same,glycan array binding signal (z-score),[13],4.01
same,glycan array binding signal (z-score),[14],0.309
same,glycan array binding signal (z-score),[15],0.443
same,glycan array binding signal (z-score),[16],0.085
same,glycan array binding signal (z-score),[17],1.79
same,glycan array binding signal (z-score),[18],-0.059
same,glycan array binding signal (z-score),[19],-0.077
same,glycan array binding signal (z-score),[20],3.56
same,glycan array binding signal (z-score),[21],-0.426
same,glycan array binding signal (z-score),[22],4.86
same,glycan array binding signal (z-score),Neu5Ac(a2-8)Neu5Ac,-0.04
same,glycan array binding signal (z-score),[23],-0.203
same,glycan array binding signal (z-score),[24],0.537
same,glycan array binding signal (z-score),[25],-0.072
same,glycan array binding signal (z-score),[26],0.982
same,glycan array binding signal (z-score),[27],-0.437
